# Test results published in PubChem BioAssay (Tox21).
# Results filed as inconclusive are left out. Unmarked numbers belong to inactive results. Active and inactive are the calls of the source. The call rests on the fitted dose curve.
# Target: Acetylcholinesterase (Homo sapiens) (UniProt P22303)
# Experiment: Acetylcholinesterase (AChE) small molecule antagonists: fluorescence cell-based qHTS assay (AID 1347398); further: nearly all actives have a fitted effect of over 50% in size
# Settings: SH-SY5Y cells; Potency: AChE activity; outcome: AChE activity; series mostly up to 115 µM; activity change, negative = inhibition: at the top concentration
# Method in brief: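 Endogenous acetylcholinesterase of SH-SY5Y neuroblastoma cells is measured in situ. After overnight attachment and 30 min compound exposure, cells receive acetylthiocholine and Thiolite Green; fluorescence is read after 40 min at room temperature.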
# On the % scale 0 is the no-effect control and ±100 the full control effect.
# Acetylcholinesterase (Homo sapiens), sequence (P22303 whole entry, looked up): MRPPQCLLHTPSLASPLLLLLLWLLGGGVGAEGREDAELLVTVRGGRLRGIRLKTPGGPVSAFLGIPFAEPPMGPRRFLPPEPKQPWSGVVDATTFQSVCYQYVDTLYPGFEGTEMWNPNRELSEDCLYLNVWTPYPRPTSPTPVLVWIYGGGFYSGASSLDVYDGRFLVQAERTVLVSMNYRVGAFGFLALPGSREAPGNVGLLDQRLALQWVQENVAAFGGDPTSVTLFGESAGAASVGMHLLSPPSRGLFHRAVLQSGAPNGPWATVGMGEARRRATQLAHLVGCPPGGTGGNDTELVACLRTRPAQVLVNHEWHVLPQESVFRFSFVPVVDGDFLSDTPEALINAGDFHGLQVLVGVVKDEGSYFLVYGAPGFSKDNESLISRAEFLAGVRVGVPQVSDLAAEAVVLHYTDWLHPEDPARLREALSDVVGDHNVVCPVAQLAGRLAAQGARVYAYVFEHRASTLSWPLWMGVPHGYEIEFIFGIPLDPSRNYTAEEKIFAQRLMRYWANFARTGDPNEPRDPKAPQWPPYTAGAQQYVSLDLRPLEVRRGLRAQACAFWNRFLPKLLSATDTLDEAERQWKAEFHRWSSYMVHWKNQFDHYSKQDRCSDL
Compound,"activity change, negative = inhibition",Potency
O=C(c1ccccc1)c1ccc(Cl)cc1,0.191%,–
O=C(O)Cn1c(C(=O)Nc2nc(-c3ccccc3Cl)cs2)cc2ccccc21,4.1% [at 53.7 µM],–
O=C(O)Cn1cnnn1,0.281% [at 53.7 µM],–
CCCCOC(=O)C(C)Oc1ccc(Oc2ccc(C(F)(F)F)cn2)cc1 (stereo not given),-3.29%,–
O=C(c1ccccc1)c1cccc(O)c1,-6.35%,–
CO[C@H]1C=CO[C@@]2(C)Oc3c(C)c(O)c4c(O)c(c5c(c4c3C2=O)=NC2(CCN(CC(C)C)CC2)N=5)NC(=O)/C(C)=C\C=C/[C@H](C)[C@H](O)[C@@H](C)[C@@H](O)[C@@H](C)[C@H](OC(C)=O)[C@@H]1C,-5.35%,–
Cc1ccc(C(C)C)cc1O,2.64%,–
O=C1OC2(c3cc(Br)c(O)c(Br)c3Oc3c2cc(Br)c(O)c3Br)c2c(Cl)c(Cl)c(Cl)c(Cl)c21,–,inactive
CC(C)=CC(C)(C)C,-0.486%,–
CCC(C)OC(=O)c1ccc(O)cc1 (stereo not given),–,inactive
Brc1cc(Oc2cc(Br)c(Br)c(Br)c2Br)c(Br)c(Br)c1Br,–,inactive
C/C(=C(\CCOP(=O)(O)O)SC(=O)c1ccccc1)N(C=O)Cc1cnc(C)nc1N,5.35% [at 10.5 µM],–
COC(=O)N/N=C/c1c[n+]([O-])c2ccccc2[n+]1[O-],-9.78% [at 53.7 µM],–
c1ccc2ccccc2c1,–,inactive
O=C1NCCN1,2.07%,–
Cc1ccc(C(=O)Oc2ccc(C(O)CNC(C)(C)C)cc2OC(=O)c2ccc(C)cc2)cc1 (stereo not given),-11.2% [at 53.7 µM],–
COC(=O)CCS,8.23%,–
CCCCOC(=O)CCCCCCCCC(=O)OCCCC,–,inactive
CO[C@H]1O[C@H](CO)[C@@H](O)[C@H](O)[C@H]1O,0.178%,–
CC1CC(OC(=O)c2ccccc2O)CC(C)(C)C1 (stereo not given),–,inactive

Compound,"activity change, negative = inhibition",Potency
O=c1cccc[nH]1,0.262%,–
Cc1cccc(C)c1C,3.13%,–
Cc1cc2c(s1)Nc1ccccc1N=C2N1CCN(C)CC1,-0.248% [at 53.7 µM],–
CCCC1CCC(=O)O1 (stereo not given),1.18%,–
O=S(=O)(O)c1ccc(N=Nc2c(O)ccc3cc(S(=O)(=O)O)ccc23)cc1,-20.6%,–
Cc1ccc(Br)cc1,0.508%,–
O=C(CC(=O)c1ccccc1)c1ccccc1,-9.95%,–
O=c1[nH]cnc2nc[nH]c12,10.1% [at 53.7 µM],–
CC(=O)OCC(=O)[C@@]1(O)CC[C@H]2[C@@H]3CCC4=CC(=O)C=C[C@]4(C)[C@H]3[C@@H](O)C[C@@]21C,0.231% [at 53.7 µM],–
CC(C)(C)c1n[nH]c(=O)n(N)c1=O,6.97%,–
Cc1ccc2cccnc2c1,2.12%,–
C/C=C/c1ccc(O)c(OC)c1,–,inactive
O=C(/C=C/c1ccc([N+](=O)[O-])cc1)c1ccccc1,-1.78%,–
CC[Si](OC(C)=O)(OC(C)=O)OC(C)=O,–,inactive
CCCN(CCC)C(=O)C(CCC(=O)OCCCN1CCN(CCOC(=O)Cc2c(C)n(C(=O)c3ccc(Cl)cc3)c3ccc(OC)cc23)CC1)NC(=O)c1ccccc1 (stereo not given),-26.2% [at 53.7 µM],–
O=c1c2ccccc2oc2ccccc12,-7.86%,–
CCN[C@H]1CN(CCCOC)S(=O)(=O)c2sc(S(N)(=O)=O)cc21,4.89% [at 53.7 µM],–
CC1=Nc2ccccc2C1(C)C,-3.87%,–
O=C1NCCN1CCO,0.683%,–
Nc1nc(Cl)nc2c1ncn2[C@H]1C[C@H](O)[C@@H](CO)O1,6.82%,–
